Results taken from PubChem BioAssay (NCI).
This is part of a sample that, as a whole, favours compounds with a hit. Of some 83,000 tested, about 20% had one in any assay.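 Single-concentration screen, 48 h exposure, 96-well plates. Endpoint: percent growth. Below 10 = active.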 The source made the active and inactive calls.

system: SR leukemia; test: NCI-60 one-dose screen, 48 h (100 = growth as untreated, 0 = no growth, -100 = all killed); details: 10 µM unless noted

| SMILES | growth |
| --- | --- |
| CCC(C)CC(C)C(=O)c1c(O)ccn(O)c1=O (stereo not drawn) | 22.9% (inactive) |
| COc1ccc2nc(NC(=O)c3cc(-c4ccc(F)cc4)n4nc(-c5ccccc5)cc4n3)sc2c1 | 77.5% (inactive) |
| COc1cccc2c1O/C(=C\c1c([N+](=O)[O-])ncn1C)C2=O | 62.8% (inactive) |
| O=C(Nc1ccncc1)C(=O)c1cn(S(=O)(=O)c2cccc(F)c2)c2ccccc12 | 16.5% (inactive) |
| COc1ccc(-c2cn(-c3ccccc3)c(-c3ccccc3)n2)cc1OC | 11.3% (inactive) |
| Clc1ccc2nc(Cl)c3ccccc3c2c1 | 1.29% (active) |
| Nc1ccc(C2=NN(c3ccccc3)C(c3ccc(Cl)cc3)C2)cc1 (stereo not drawn) | 2.52% (active) |
| CSc1nnc(C2=CC(=O)c3ccccc3C2=O)n1-c1ccccc1 | 70.2% (inactive) |
| CCN(CC)c1ccc(CN(CC(=O)c2ccc(Cl)c(Cl)c2)Cc2ccccc2)cc1 | 88.3% (inactive) |
| C/C(=C\CCc1ccsc1)CC/C=C(\C)CCCN1CCC(CO)CC1 | -44.8% (active) |
| O=C(Nc1cccc(C(F)(F)F)c1)Nc1ccc(OCc2nnc(-c3ccc(Cl)cc3)o2)c(F)c1 | 66.3% (inactive) |
| CCOc1cc(-c2ccc[nH]2)[nH]c1/C=C1\N=C(C)C(C(=O)OC)=C1C | -45.5% (active) |
| O=C1/C(=C/c2ccc([N+](=O)[O-])s2)Oc2ccc(Br)cc21 | 7.74% (active) |
| COc1ccc(Nc2nccc(N3CCN(c4c5ccc(Cl)cc5nc5ccc(OC)cc45)CC3)n2)cc1 | 21.1% (inactive) |
| Cc1cc(NCCCNc2ccnc3cc(Cl)ccc23)nc(N2CCN(C)CC2)n1 | 0.0449% (active) |
| O=C(Nc1ccc(OCc2nnc(-c3ccccc3)o2)c(F)c1)Nc1ccc(Cl)c(C(F)(F)F)c1 | 0.0728% (active) |
| c1cnc2n[nH]c(Nc3ncnc4c3sc3ncccc34)c2c1 | 101% (inactive) |
| COc1cc(/C=C2\CCC/C(=C\c3ccc(OCC4CO4)c(OC)c3)C2=O)ccc1OCC1CO1 (stereo not drawn) | -3.1% (active) |
| COc1cc(/C=C2\COc3ccc(O)c(O)c3C2=O)cc(OC)c1 | -13.6% (active) |

| SMILES | growth |
| --- | --- |
| O=C1/C(=C/c2ccc([N+](=O)[O-])o2)Oc2ccc(Cl)cc21 | 5.52% (active) |
| O=[N+]([O-])c1cnc(Sc2ccncn2)c([N+](=O)[O-])c1 | 11.8% (inactive) |
| O=C(O)c1ccc(NC(=O)c2ccc(Nc3ccnc(C(F)(F)F)c3)cc2)cc1 | 90% (inactive) |
| Cc1ccc2c(c1)O/C(=C\c1ccc([N+](=O)[O-])o1)C2=O | 10.6% (inactive) |
| O=C1/C(=C/c2ccc([N+](=O)[O-])o2)Oc2ccc(Br)cc21 | 8.8% (active) |
| O=C(Nc1ccc(Cl)cc1)c1cc2c(cc1O)[nH]c1ccccc12 | 1.22% (active) |
| Cc1cc2c(cc1C)Nc1sc(NC(=O)CN3CCN(C)CC3)nc1C(=O)N2 | 79% (inactive) |
| COc1ccc2nc3cc(Cl)ccc3c(N3CCN(c4ccnc(Nc5ccc(F)cc5)n4)CC3)c2c1 | 43.2% (inactive) |
| COc1cc(C2CC(c3ccc(C)cc3)=NN2C(C)=O)ccc1Oc1ccnc2cc(Cl)ccc12 (stereo not drawn) | 35.1% (inactive) |
| O=C(/C=C/c1cccnc1)NCCCCC1CCCN(C(=O)c2ccccc2)C1 (stereo not drawn) | 33% (inactive) |
| CCOC(=O)c1c(NC(=O)C2CCCCC2C(=O)O)sc2c1CCCC2 (stereo not drawn) | 111% (inactive) |
| Cc1ccc(C=C2C(Cl)=C(Cl)C(Cl)=C2Cl)cc1 | 19% (inactive) |
| O=C(/C(=N/O)S(=O)(=O)c1ccccc1)c1cccs1 | 85.9% (inactive) |
| CCOc1nc(-c2ccccc2)cc2c(O)c(C(=O)n3nc(C)cc3C)[nH]c(=O)c12 | 96.2% (inactive) |
| COc1ccc(OC)c(NC(=O)c2cc3oc4ccccc4c3cc2O)c1 | 127% (inactive) |
| CN(C)c1ccc(/C=C(\C#N)c2nc3ccccc3c(=O)[nH]2)cc1 | 154% (inactive) |
| Nc1nc(SCc2ccccc2Cl)c(-c2ccccc2)c(SCc2ccccc2Cl)n1 | 96.3% (inactive) |
| C/C(=C\CCc1ccsc1)CC/C=C(\C)CCCN1CCN(CCO)CC1 | -29.1% (active) |
| CCN1C(=O)c2ccc3c4c(ccc(c24)C1=O)C(=O)N(CCCNCc1ccccc1OC)C3=O | -42% (active) |
